High-throughput results as filed in PubChem.
T cruzi growth-1 – T. cruzi proliferation inhibition | T. cruzi beta-gal in NIH3T3, GalScreen luminescence, 90 h | inhibition, % at 8.34 µM | 77,000 tested, 5.9% active;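 active means mean inhibition above about 93%, with at least 55% of replicates each passing it, limit read from the data, passing the limit was not always enough; inconclusive means only one of those two conditions holds; inactive means neither condition holds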
C diff HTS – inhibitors of Clostridium difficile growth | Clostridium difficile clinical isolate growth, OD600, 24 h; hits give low values | growth activity, negative = inhibition, % at 16 µg/mL (by protocol) | 86,000 tested, 0.25% active;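 active means mean growth activity at or below -80% and every replicate also at or below -80%; inconclusive means mean at or below -80% but some replicate above -80%; inactive means mean growth activity above -80%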;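 further: 0% = DMSO wells and -100% = levofloxacin 16 µg/mL wells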
Pf Dd2 inh – inhibitors of Plasmodium falciparum Dd2 growth | P. falciparum Dd2 growth, SYBR Green, 72 h; hits give low values | activity change, % at 10 µM | 94,000 tested, 2.3% active; in the data active means activity change below about -80%; inconclusive means no clear call, values can overlap the other calls
T cruzi growth-2 – Trypanosoma cruzi proliferation inhibition. shares compounds with T cruzi growth-1. T. cruzi beta-gal in NIH3T3, GalScreen luminescence, 90 h. inhibition, % at 8.35 µM. 5,600 tested, 72% active. AID 651739;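 active means mean replicate inhibition above about 95% and at least 55% of replicates individually reaching it, limit read from the data; inconclusive means only one of the two criteria is met; inactive means neither criterion is met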
T cruzi growth-3 – Trypanosoma cruzi proliferation inhibition | shares compounds with T cruzi growth-1 | T. cruzi beta-gal in NIH3T3, GalScreen luminescence, 90 h | inhibition, % at 2.09 µM | 5,600 tested, 21% active | AID 651740;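 active means mean inhibition above about 95%, with at least 55% of replicates also reaching it, limit read from the data; inconclusive means meets just one of the two conditions; inactive means meets neither condition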;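 further: plate controls were neutral control median for no effect and positive control median for full effect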
3T3 cytotox – NIH/3T3 (mouse) viability loss | 5,600 tested, 14% active | NIH/3T3 viability, CellTiter-Glo ATP luminescence, 90 h | cytotoxicity (signal decrease), % at 8.35 µM | AID 651742 | shares compounds with T cruzi growth-1;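 active means mean signal decrease across replicates above about 35% based on untreated-well scatter, with enough replicates individually passing, limit read from the data; inconclusive means no rule stated though some were filed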;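 further: 0% = median of neutral control wells and 100% = median of positive control wells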
NIH3T3 tox 2 – NIH/3T3 (mouse) viability loss. AID 651744. shares compounds with T cruzi growth-1. 5,600 tested, 56% active. inhibition, % at 24.9 µM. NIH/3T3 viability, CellTiter-Glo ATP luminescence, 90 h;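 active means mean loss of cell viability signal at or above a set limit, and enough replicates individually reaching it; inconclusive means meets only the mean limit or only the replicate share; inactive means meets neither condition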;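 further: 0% = median of neutral control wells and 100% = median of positive control wells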
Numbers without * were called inactive; ? = inconclusive; . = no result given. In the library only some 6.7% were active in any assay of this set; here they are far more common.

SMILES	T cruzi growth-1	C diff HTS	Pf Dd2 inh	T cruzi growth-2	T cruzi growth-3	3T3 cytotox	NIH3T3 tox 2
C[C@@H]1CN([C@@H](C)CO)C(=O)c2cccc(NC(=O)Nc3ccc4c(c3)OCO4)c2O[C@H]1CN(C)Cc1ccc(C(F)(F)F)cc1	68	6	-24	.	.	.	.
O=C(NCC[C@@H]1CC[C@@H](NC(=O)Nc2cc(F)ccc2F)[C@@H](CO)O1)Nc1ccc(Cl)cc1	10	4	-2	.	.	.	.
C[C@@H]1CN([C@@H](C)CO)C(=O)c2cc(/C=C/c3ccccc3)cnc2O[C@H]1CN(C)Cc1ccc2c(c1)OCO2	111*	22	-66	101*	108*	58*	102*
C[C@@H]1CCCCO[C@H](CN(C)C(=O)Nc2ccc(C(F)(F)F)cc2)[C@H](C)CN([C@H](C)CO)C(=O)c2cc(NC(=O)CCC(F)(F)F)ccc2O1	107*	3	-79	106*	105*	-11	19
C[C@H](CO)N1C[C@H](C)[C@H](CN(C)Cc2cccc(F)c2)Oc2ncc(-c3cccc(F)c3)cc2C1=O	79	13	-4	.	.	.	.
C[C@H]1CN([C@@H](C)CO)C(=O)Cc2cc(NC(=O)Nc3cccc4ccccc34)ccc2O[C@H]1CN(C)C(=O)Nc1ccc(F)cc1	42	-1	-38	.	.	.	.
CCCN(C)C[C@@H]1OCCCC[C@H](C)Oc2ccc(NS(C)(=O)=O)cc2C(=O)N([C@@H](C)CO)C[C@H]1C	?	-5	-40	55	40	3	-9
N#C[C@H]1[C@@H](c2ccc(C#Cc3cccc(F)c3)cc2)[C@H](CO)N1C(=O)C1CCC1	100*	-15	-44	96*	105*	20	103*
C[C@@H]1CCCCO[C@@H](CN(C)C(=O)Nc2ccc(F)cc2)[C@H](C)CN([C@@H](C)CO)C(=O)c2cc(NC(=O)Nc3cccc4ccccc34)ccc2O1	91	-8	-7	.	.	.	.
C[C@@H]1CN([C@H](C)CO)S(=O)(=O)c2ccc(-c3cccc(C#N)c3)cc2O[C@H]1CN(C)C(=O)c1ccc(F)cc1	78	-4	-48	.	.	.	.
CCCNC(=O)Nc1ccc2c(c1)C(=O)N(C)C[C@H](OC)[C@H](C)CN(Cc1cncnc1)[C@@H](C)CO2	2	-1	12	.	.	.	.
CN(C)C(=O)C[C@@H]1CC[C@@H]2[C@H](COC[C@H](O)CN2CC2CCOCC2)O1	66	.	-2	.	.	.	.
O=C([C@H]1[C@H](CO)[C@H]2Cn3c(ccc(C4=CCCCC4)c3=O)[C@H]2N1Cc1nccs1)N1CCOCC1	79	0	7	.	.	.	.
COCC(=O)Nc1ccc2c(c1)OC[C@H](C)N(Cc1ccccc1)C[C@@H](C)[C@@H](OC)CN(C)C2=O	-44	0	-20	.	.	.	.
CCCN(C)C[C@H]1OCCCC[C@H](C)Oc2ccc(NS(=O)(=O)c3c(C)noc3C)cc2C(=O)N([C@H](C)CO)C[C@H]1C	18	-1	-71	.	.	.	.
COc1ccc2c3c(n(C)c2c1)[C@H](CO)N(C(=O)NC1CCCCC1)CC31CN(C)C1	.	-12	24	.	.	.	.
Cc1ccc(S(=O)(=O)Nc2ccc3c(c2)CC(=O)N([C@@H](C)CO)C[C@H](C)[C@@H](CN(C)S(=O)(=O)c2ccc(F)cc2)O3)cc1	6	-4	-14	.	.	.	.
CCCN(C)C[C@H]1OCCCC[C@@H](C)Oc2ccc(NC(=O)Nc3ccc(OC)cc3)cc2C(=O)N([C@H](C)CO)C[C@@H]1C	85	0	-7	.	.	.	.
C[C@H](CO)N1C[C@H](C)[C@H](CN(C)Cc2ccc(Oc3ccccc3)cc2)Oc2c(NC(=O)Nc3ccc4c(c3)OCO4)cccc2C1=O	88	-2	-13	.	.	.	.
C[C@H]1CCCCO[C@@H](CN(C)Cc2ccncc2)[C@@H](C)CN([C@@H](C)CO)C(=O)c2cc(NS(=O)(=O)c3cccs3)ccc2O1	32	0	-41	.	.	.	.
CO[C@H](CN(C)S(=O)(=O)c1cccc(Cl)c1)[C@@H](C)CN([C@H](C)CO)S(=O)(=O)c1cccc(Cl)c1	118*	.	-15	43	9	23	69*
O=C(NCC[C@@H]1CC[C@H](NS(=O)(=O)c2ccc(Oc3ccccc3)cc2)[C@@H](CO)O1)C1CC1	-36	-11	-4	.	.	.	.
CO[C@H]1CN(C)C(=O)c2cc(NS(=O)(=O)c3ccccc3)ccc2OC[C@@H](C)N(Cc2cccnc2)C[C@H]1C	97*	.	-16	101*	47	5	35*
COCCNC(=O)C[C@@H]1C[C@H]2c3cc(NS(=O)(=O)c4ccccc4)ccc3O[C@H]2[C@H](CO)O1	19	.	3	.	.	.	.
CC(=O)N(C)C[C@H]1Oc2ncc(-c3cccc(F)c3)cc2C(=O)N([C@@H](C)CO)C[C@@H]1C	-3	-1	23	.	.	.	.
SMILES	T cruzi growth-1	C diff HTS	Pf Dd2 inh	T cruzi growth-2	T cruzi growth-3	3T3 cytotox	NIH3T3 tox 2
CN(C)c1ccc2c(c1)[C@@H]1C[C@@H](CC(=O)NCCN3CCCCC3)O[C@H](CO)[C@@H]1O2	-14	-1	8	.	.	.	.
CCNC(=O)[C@@H]1[C@@H](CO)[C@@H]2Cn3c(ccc(-c4ccc(OC)cc4)c3=O)[C@@H]2N1Cc1ccccc1	100*	1	-21	6	-25	-13	0
O=C(NCCc1ccccc1)[C@@H]1[C@@H](CO)[C@@H]2Cn3c(cccc3=O)[C@H]1N2C(=O)C1CCC1	?	0	-7	-15	11	-21	0
OC[C@H]1[C@H](c2ccc(Br)cc2)[C@@H]2CN(Cc3ccccn3)CCCCN12	109*	-1	-12	?	55	3	3
CCCN1C[C@H](C)[C@@H](OC)CN(C)C(=O)c2ccc(NC(=O)c3ccc(F)cc3)cc2OC[C@H]1C	-16	-3	-18	.	.	.	.
CC(C)CC#Cc1ccc2c(c1)O[C@H](CN(C)Cc1ccncc1)[C@@H](C)CN([C@H](C)CO)S2(=O)=O	122*	11	-77	104*	104*	30	105*
C[C@@H]1CN([C@H](C)CO)C(=O)c2cc(NC(=O)NC3CCCCC3)ccc2O[C@@H]1CN(C)Cc1ccc(-c2ccccc2)cc1	48	-1	14	.	.	.	.
C[C@@H]1CN([C@H](C)CO)C(=O)Cc2cc(NC(=O)c3ccncc3)ccc2O[C@@H]1CN(C)Cc1ccc(Oc2ccccc2)cc1	76	-7	5	.	.	.	.
O=C(C[C@H]1CC[C@H](NC(=O)c2ccc3c(c2)OCO3)[C@@H](CO)O1)NC1Cc2ccccc2C1	-28	.	9	.	.	.	.
